Measurements taken from PubChem BioAssay (EPA / NIEHS).
Inconclusive results are not listed. Where a structure was tested more than once in an assay, its records may differ in their call. The source made the active and inactive calls. Rule for the calls, unless noted: active = hit-call score of the fitted dose curve at least 0.9, where 1 is the maximum; inconclusive = response in the unintended direction; inactive = score below 0.9.

Legend:
[1] = target: Bile acid receptor (Homo sapiens) (UniProt Q96RI1); assay: OT_FXR_FXRSRC1_0480: Odyssey Thera (OT) 8-hour HEK293T Protein-Complementation Assay for Farnesoid X receptor/SRC-1 Co-activator (AID 2283383)
In short: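 HEK293T cells expressing FXR and SRC-1 fused to reporter fragments were dosed with compound for 8 h; fluorescence from the reconstituted reporter marked co-activator recruitment. Gain of signal was fitted against the DMSO baseline.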

[2] = target: Bile acid receptor (Homo sapiens) (UniProt Q96RI1); assay: OT_FXR_FXRSRC1_1440: Odyssey Thera (OT) 24-hour HEK293T Protein-Complementation Assay for Farnesoid X receptor/SRC-1 Co-activator (AID 2283384)
In short: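 HEK293T cells were dosed with compound and read 24 h later by fluorescence intensity from protein-fragment complementation reporting FXR/SRC-1 co-activator interaction. Gain of signal was fitted relative to DMSO negative control as baseline.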

[3] = target: Retinoic acid receptor RXR-alpha (Homo sapiens) (UniProt P19793); assay: OT_NURR1_NURR1RXRa_0480: Odyssey Thera (OT) 8-hour HEK293T Protein Complementation Assay for Nurr1/retinoid X receptor (RXR) (AID 2283385)
In short: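 HEK293T cells expressing Nurr1 and RXRα fused to reporter fragments were dosed with compound for 8 hours. Complex formation was read as fluorescence intensity and analysed as gain of signal against DMSO as baseline.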

[4] = target: Retinoic acid receptor RXR-alpha (Homo sapiens) (UniProt P19793); assay: OT_NURR1_NURR1RXRa_1440: Odyssey Thera (OT) 24-hour HEK293T Protein Complementation Assay for Nurr1/retinoid X receptor (RXR) (AID 2283386)
In short: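 HEK293T cells were dosed with compound and read 24 h later by fluorescence intensity in a protein-fragment complementation format, where Nurr1–RXRα interaction reconstitutes a split reporter. Activity was fitted as gain of signal relative to DMSO baseline.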

[5] = target: Peroxisome proliferator-activated receptor gamma (Homo sapiens) (UniProt P37231); assay: OT_PPARg_PPARgSRC1_0480: Odyssey Thera (OT) 8-hour Protein-Complementation Assay for Peroxisome Proliferator-activated Receptor Gamma / SRC-1 Co-activator (AID 2283387);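 note: nuclear to cytoplasmic split Venus YFP fluorescence ratio reporting PPARg SRC-1 interaction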
In short: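 Read-out: 488 nm N/C fluorescence ratio from complemented Venus YFP fragments, ≥350 cells per image, gain-of-signal fitted against DMSO baseline. Fusions of PPARg/SRC-1 with IFP1/IFP2 expressed transiently in HEK293T; compounds applied 8 h.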

[6] = CEETOX_H295R_11DCORT: CeeTox H295R High-throughput Steroidogenesis Assay for 11-Deoxycortisol (11DCORT) (AID 2283432; active = hit-call score of the fitted dose curve at least 0.9, where 1 is the maximum; inactive = score below 0.9); settings: actives raise or lower the signal
In short: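 H295R cells; 10 uM forskolin prestim 48 h; compound in 0.1% DMSO 48 h; media extracted with MTBE; 11-deoxycortisol by LC-MS/MS, 7-point standard curve; gain/loss vs DMSO baseline; viability by MTT in same wells.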

[7] = CEETOX_H295R_OHPREG: CeeTox H295R High-throughput Steroidogenesis Assay for OH-Pregnenolone (OHPREG) (AID 2283434; active = hit-call score of the fitted dose curve at least 0.9, where 1 is the maximum; inactive = score below 0.9); settings: actives raise or lower the signal
In short: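 Hormone levels in spent medium were measured by tandem mass spectrometry following liquid-liquid extraction. Cells (H295R) had been forskolin-stimulated (10 uM, 48 h) before a 48 h chemical exposure at 0.1% DMSO, with activity fitted in both directions against DMSO.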

[8] = CEETOX_H295R_OHPROG: CeeTox H295R High-throughput Steroidogenesis Assay for OH-Progesterone (OHPROG) (AID 2283435; active = hit-call score of the fitted dose curve at least 0.9, where 1 is the maximum; inactive = score below 0.9); settings: actives raise or lower the signal
In short: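 H295R human adrenal cells were prestimulated 48 h with 10 uM forskolin, then exposed 48 h to test chemical (0.1% DMSO final). 17alpha-hydroxyprogesterone in medium was measured by HPLC-MS/MS after MTBE extraction; bidirectional fitting vs DMSO.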

[9] = CEETOX_H295R_CORTIC: CeeTox H295R High-throughput Steroidogenesis Assay for Corticosterone (CORTIC) (AID 2283437; active = hit-call score of the fitted dose curve at least 0.9, where 1 is the maximum; inactive = score below 0.9;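 note: corticosterone secreted into medium quantified by mass spectrometry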); settings: actives raise or lower the signal
In short: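 Corticosterone secreted into medium is measured by reverse-phase HPLC with tandem MS following liquid-liquid extraction. Cells are forskolin-stimulated (10 uM, 48 h) before 48 h test exposure; activity fitted in both directions against DMSO.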

[10] = CEETOX_H295R_CORTISOL: CeeTox H295R High-throughput Steroidogenesis Assay for Cortisol (AID 2283438; active = hit-call score of the fitted dose curve at least 0.9, where 1 is the maximum; inactive = score below 0.9;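 note: cortisol secreted into medium quantified by LC-MS/MS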); settings: actives raise or lower the signal
In short: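 H295R human adrenal cells were prestimulated 48 h with 10 uM forskolin, then exposed 48 h to test chemical (0.1% DMSO final). Medium cortisol was quantified by HPLC-MS/MS after MTBE extraction; bidirectional fitting relative to DMSO baseline.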

[11] = CEETOX_H295R_DOC: CeeTox H295R High-throughput Steroidogenesis Assay for DOC (AID 2283439; active = hit-call score of the fitted dose curve at least 0.9, where 1 is the maximum; inactive = score below 0.9); settings: actives raise or lower the signal
In short: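 H295R adrenal cells prestimulated 48 h with 10 uM forskolin, then exposed 48 h to test chemical (0.1% DMSO final). Medium 11-deoxycorticosterone extracted with MTBE, quantified by HPLC-MS/MS; bidirectional fit versus DMSO baseline; MTT viability in same wells.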

[12] = CEETOX_H295R_ESTRADIOL: CeeTox H295R High-throughput Steroidogenesis Assay for Estradiol (AID 2283440; active = hit-call score of the fitted dose curve at least 0.9, where 1 is the maximum; inactive = score below 0.9;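 note: estradiol secreted into medium quantified by LC-MS/MS after dansyl derivatisation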); settings: actives raise or lower the signal
In short: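 H295R, 48 h forskolin (10 uM) prestim → 48 h compound, 0.1% DMSO final. Estradiol in medium: MTBE extraction, dansyl chloride derivatization, LC-MS/MS. Fit bidirectional vs DMSO baseline; MTT viability in same wells.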

[13] = CEETOX_H295R_ESTRONE: CeeTox H295R High-throughput Steroidogenesis Assay for Estrone (AID 2283441; active = hit-call score of the fitted dose curve at least 0.9, where 1 is the maximum; inactive = score below 0.9;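 note: estrone secreted into medium measured by LC-MS/MS after dansyl derivatization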); settings: actives raise or lower the signal
In short: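 H295R cells; 48 h forskolin (10 uM) prestimulation; 48 h compound exposure, 0.1% DMSO final. Medium estrone: MTBE extraction, dansyl derivatization, HPLC-MS/MS. Bidirectional fit vs DMSO.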

[14] = CEETOX_H295R_PROG: CeeTox H295R High-throughput Steroidogenesis Assay for Progesterone (PROG) (AID 2283442; active = hit-call score of the fitted dose curve at least 0.9, where 1 is the maximum; inactive = score below 0.9;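 for AC50: human H295R adrenal cells primed with 10 µM forskolin before dosing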); settings: actives raise or lower the signal
In short: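 Progesterone read-out: HPLC-MS/MS on MTBE extracts of conditioned medium after 48 h chemical exposure of forskolin-primed (10 uM, 48 h) H295R cells. Gain or loss of signal was fitted relative to DMSO baseline.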

[15] = read-out: Tumor necrosis factor receptor superfamily member 6 (Homo sapiens) (UniProt P25445); assay: LTEA_HepaRG_FAS: Life Technologies and Expression Analysis (LTEA) Assay for Fas cell surface death receptor (FAS) using HepaRG (AID 2283447; active = hit-call score of the fitted dose curve at least 0.9, where 1 is the maximum; inactive = score below 0.9); settings: mRNA level, 48 h; actives raise or lower the signal
In short: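 FAS transcript level was measured by TaqMan qRT-PCR against three housekeeping genes after 48 h chemical exposure. Cells were HepaRG, 0.5% DMSO vehicle, with a top concentration of 100 uM and half-log dilutions over eight points, in duplicate.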

[16] = read-out: Fatty acid synthase (Homo sapiens) (UniProt P49327); assay: LTEA_HepaRG_FASN: Life Technologies and Expression Analysis (LTEA) Assay for Fatty Acid Synthase (FASN) using HepaRG (AID 2283448; active = hit-call score of the fitted dose curve at least 0.9, where 1 is the maximum; inactive = score below 0.9); settings: mRNA level, 48 h; actives raise or lower the signal
In short: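 Differentiated human HepaRG cells were exposed for 48 h in serum-free induction medium to eight half-log concentrations up to 100 uM in 0.5% DMSO, in duplicate. FASN mRNA was quantified by TaqMan qRT-PCR, normalized to ACTB/GAPDH/POLR2A, and fitted bidirectionally against DMSO.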

[17] = read-out: Cyclin D2 (CCND2), CCND2 (gene 894); assay: LTEA_HepaRG_CCND2: Life Technologies and Expression Analysis (LTEA) Assay for Cyclin D2 (CCND2) using HepaRG (AID 2283449; active = hit-call score of the fitted dose curve at least 0.9, where 1 is the maximum; inactive = score below 0.9); settings: mRNA level, 48 h; actives raise or lower the signal
In short: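 Read-out is CCND2 mRNA level measured by qRT-PCR in human HepaRG liver cells and normalised to three housekeeping genes. Chemicals were applied for 48 h at up to 100 uM, with gain or loss fitted relative to 0.5% DMSO.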

[18] = read-out: Cyclin Dependent Kinase Inhibitor 1A (CDKN1A), CDKN1A (gene 1026); assay: LTEA_HepaRG_CDKN1A: Life Technologies and Expression Analysis (LTEA) Assay for Cyclin Dependent Kinase Inhibitor 1A (CDKN1A) using HepaRG (AID 2283450; active = hit-call score of the fitted dose curve at least 0.9, where 1 is the maximum; inactive = score below 0.9); settings: mRNA level, 48 h; actives raise or lower the signal
In short: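 HepaRG, 48 h dosing, 8-pt half-log series from 100 uM top, 0.5% DMSO vehicle, duplicates. Readout: TaqMan qRT-PCR of CDKN1A transcript, housekeeping-normalized (ACTB, GAPDH, POLR2A). Up/down curve fit relative to DMSO.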

[19] = target: Peroxisome proliferator-activated receptor gamma (Homo sapiens) (UniProt P37231); assay: OT_PPARg_PPARgSRC1_1440: Odyssey Thera (OT) 24-hour Protein-Complementation Assay for Peroxisome Proliferator-activated Receptor Gamma/ SRC-1 Co-activator (AID 2283388);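 note: nuclear to cytoplasmic ratio of reconstituted Venus YFP fluorescence in fixed imaged cells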
In short: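 Readout: nuclear-to-cytoplasmic 488 nm fluorescence ratio, ≥350 cells per image, 8 images per well, after 24 h compound exposure of HEK293T expressing PPARg/SRC-1 split-YFP fusions. Activity fitted in positive direction against DMSO.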

Measured: AC50

Chain of Peroxisome proliferator-activated receptor gamma (Homo sapiens) (P37231 whole entry, looked up, the tested form may be a part): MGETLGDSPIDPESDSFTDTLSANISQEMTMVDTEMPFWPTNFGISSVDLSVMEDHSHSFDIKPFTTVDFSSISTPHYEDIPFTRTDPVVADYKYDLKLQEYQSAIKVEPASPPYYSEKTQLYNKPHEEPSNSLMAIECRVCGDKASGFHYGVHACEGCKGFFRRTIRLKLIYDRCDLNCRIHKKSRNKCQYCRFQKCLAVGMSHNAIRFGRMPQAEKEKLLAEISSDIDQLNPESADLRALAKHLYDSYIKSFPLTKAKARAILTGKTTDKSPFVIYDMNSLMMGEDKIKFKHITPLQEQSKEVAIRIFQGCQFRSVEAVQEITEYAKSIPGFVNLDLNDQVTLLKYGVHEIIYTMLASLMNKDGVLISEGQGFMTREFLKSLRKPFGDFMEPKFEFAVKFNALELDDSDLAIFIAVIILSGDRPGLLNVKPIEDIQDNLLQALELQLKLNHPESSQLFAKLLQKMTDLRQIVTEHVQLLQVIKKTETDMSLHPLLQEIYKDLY
Chain of Fatty acid synthase (Homo sapiens) (P49327 whole entry, looked up): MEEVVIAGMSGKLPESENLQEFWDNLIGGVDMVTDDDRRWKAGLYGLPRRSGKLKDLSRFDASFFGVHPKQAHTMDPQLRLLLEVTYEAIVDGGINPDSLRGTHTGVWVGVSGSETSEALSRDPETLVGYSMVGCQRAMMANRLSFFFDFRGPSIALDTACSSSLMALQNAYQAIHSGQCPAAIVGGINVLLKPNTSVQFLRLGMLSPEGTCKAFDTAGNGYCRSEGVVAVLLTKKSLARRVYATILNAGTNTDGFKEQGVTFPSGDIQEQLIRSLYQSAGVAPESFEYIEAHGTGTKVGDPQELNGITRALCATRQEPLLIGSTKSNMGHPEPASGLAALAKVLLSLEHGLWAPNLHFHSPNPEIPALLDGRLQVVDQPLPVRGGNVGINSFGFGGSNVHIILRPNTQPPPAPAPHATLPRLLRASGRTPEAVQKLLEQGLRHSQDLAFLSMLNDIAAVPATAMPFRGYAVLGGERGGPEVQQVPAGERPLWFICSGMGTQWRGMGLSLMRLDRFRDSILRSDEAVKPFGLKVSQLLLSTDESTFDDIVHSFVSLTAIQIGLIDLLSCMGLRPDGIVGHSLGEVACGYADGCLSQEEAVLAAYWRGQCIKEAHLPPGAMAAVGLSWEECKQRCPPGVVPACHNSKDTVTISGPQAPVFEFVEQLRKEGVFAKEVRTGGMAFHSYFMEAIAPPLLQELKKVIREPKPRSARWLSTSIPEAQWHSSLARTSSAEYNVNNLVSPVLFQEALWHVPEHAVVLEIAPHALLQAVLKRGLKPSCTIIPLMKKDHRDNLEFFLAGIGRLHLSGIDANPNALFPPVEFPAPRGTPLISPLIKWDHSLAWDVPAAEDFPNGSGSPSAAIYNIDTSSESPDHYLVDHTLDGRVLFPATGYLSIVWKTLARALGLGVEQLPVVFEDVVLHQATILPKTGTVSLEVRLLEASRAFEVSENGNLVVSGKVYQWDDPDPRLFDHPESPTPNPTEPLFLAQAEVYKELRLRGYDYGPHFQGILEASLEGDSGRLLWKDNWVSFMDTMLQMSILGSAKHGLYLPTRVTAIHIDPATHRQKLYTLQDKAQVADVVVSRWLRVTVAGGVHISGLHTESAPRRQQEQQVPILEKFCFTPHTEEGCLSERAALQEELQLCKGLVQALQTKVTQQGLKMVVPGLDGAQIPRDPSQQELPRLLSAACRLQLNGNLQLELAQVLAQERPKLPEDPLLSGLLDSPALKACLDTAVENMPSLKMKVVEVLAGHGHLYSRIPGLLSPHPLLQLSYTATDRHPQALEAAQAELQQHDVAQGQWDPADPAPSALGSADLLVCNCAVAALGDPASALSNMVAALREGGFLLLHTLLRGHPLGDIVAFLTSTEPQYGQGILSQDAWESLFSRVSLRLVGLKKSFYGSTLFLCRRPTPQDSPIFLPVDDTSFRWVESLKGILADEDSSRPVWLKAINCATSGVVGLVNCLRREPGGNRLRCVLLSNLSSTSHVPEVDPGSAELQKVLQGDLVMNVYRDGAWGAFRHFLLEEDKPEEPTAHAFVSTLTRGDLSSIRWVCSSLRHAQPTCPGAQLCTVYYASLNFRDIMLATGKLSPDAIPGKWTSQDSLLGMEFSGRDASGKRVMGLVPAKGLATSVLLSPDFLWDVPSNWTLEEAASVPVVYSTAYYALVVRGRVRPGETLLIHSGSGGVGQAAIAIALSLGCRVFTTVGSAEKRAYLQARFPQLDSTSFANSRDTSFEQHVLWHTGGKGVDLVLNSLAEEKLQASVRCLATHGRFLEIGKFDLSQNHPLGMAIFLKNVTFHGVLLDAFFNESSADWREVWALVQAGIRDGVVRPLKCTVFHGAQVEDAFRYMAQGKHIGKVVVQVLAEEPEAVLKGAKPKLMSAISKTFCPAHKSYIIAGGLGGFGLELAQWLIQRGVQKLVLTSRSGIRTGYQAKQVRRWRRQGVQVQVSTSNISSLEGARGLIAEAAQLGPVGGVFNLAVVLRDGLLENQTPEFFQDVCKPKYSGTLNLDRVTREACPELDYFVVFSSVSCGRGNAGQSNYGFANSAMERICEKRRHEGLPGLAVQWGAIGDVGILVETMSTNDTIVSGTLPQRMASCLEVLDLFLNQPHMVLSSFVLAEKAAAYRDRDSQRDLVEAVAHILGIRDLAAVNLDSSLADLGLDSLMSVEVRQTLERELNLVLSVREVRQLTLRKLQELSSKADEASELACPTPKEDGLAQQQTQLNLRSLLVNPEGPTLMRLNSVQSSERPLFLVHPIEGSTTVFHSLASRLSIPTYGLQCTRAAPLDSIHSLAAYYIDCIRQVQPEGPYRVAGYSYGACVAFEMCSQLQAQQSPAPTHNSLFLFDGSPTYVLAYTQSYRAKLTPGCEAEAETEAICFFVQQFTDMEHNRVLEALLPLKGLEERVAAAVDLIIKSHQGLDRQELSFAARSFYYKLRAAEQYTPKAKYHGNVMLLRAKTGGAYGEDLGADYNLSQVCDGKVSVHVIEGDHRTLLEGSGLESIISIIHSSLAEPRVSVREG
Chain of Bile acid receptor (Homo sapiens) (Q96RI1 whole entry, looked up, the tested form may be a part): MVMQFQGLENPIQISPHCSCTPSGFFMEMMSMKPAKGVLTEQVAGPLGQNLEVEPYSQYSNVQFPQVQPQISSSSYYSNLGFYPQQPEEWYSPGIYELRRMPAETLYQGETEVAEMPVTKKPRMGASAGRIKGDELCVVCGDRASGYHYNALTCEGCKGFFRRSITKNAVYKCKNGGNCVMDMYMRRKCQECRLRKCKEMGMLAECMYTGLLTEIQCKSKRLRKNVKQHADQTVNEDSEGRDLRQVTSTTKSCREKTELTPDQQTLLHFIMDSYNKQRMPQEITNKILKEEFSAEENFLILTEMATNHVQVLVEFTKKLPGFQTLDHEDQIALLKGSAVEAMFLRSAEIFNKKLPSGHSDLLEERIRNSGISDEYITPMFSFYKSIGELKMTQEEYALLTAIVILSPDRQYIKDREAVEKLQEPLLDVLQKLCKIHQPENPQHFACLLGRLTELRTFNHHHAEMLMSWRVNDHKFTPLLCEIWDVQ
Chain of Retinoic acid receptor RXR-alpha (Homo sapiens) (P19793 whole entry, looked up, the tested form may be a part): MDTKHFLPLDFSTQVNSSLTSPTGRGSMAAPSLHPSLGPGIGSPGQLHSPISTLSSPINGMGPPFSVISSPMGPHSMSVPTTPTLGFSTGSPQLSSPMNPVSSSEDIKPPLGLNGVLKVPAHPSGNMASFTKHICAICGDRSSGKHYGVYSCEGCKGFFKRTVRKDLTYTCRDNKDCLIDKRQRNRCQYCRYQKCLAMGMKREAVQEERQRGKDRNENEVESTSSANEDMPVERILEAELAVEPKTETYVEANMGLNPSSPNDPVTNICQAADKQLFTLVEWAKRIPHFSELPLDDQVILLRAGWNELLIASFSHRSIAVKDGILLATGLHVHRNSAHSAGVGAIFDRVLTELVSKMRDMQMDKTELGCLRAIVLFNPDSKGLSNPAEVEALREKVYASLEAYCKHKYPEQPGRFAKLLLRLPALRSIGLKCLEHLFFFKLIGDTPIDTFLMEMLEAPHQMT

CCOP(=S)(OCC)SCn1c(=O)oc2cc(Cl)ccc21
active: [1] 17.9 µM | [2] 12 µM | [7] 5 µM | [9] 1.14 µM | [11] 1.36 µM | [12] 1.23 µM | [13] 1.62 µM | [14] 3.23 µM
not listed: [19]
inactive: all other assays above

CCNc1nc(Cl)nc(NCC)n1
active: [13] 8.07 µM
inactive: all other assays above

COC(=O)C=C(C)OP(=O)(OC)OC
inactive: [1] | [2] | [3] | [4] | [5] | [19] | [15] | [16] | [17] | [18]

N#Cc1nn(-c2c(Cl)cc(C(F)(F)F)cc2Cl)c(N)c1S(=O)C(F)(F)F (stereo not drawn)
active: [1] 35 µM | [2] 33 µM | [15] 61.2 µM | [16] 58.1 µM | [18] 32.5 µM
inactive: [3] | [4] | [5] | [19] | [17]

COC(=O)N(OC)c1ccccc1COc1ccn(-c2ccc(Cl)cc2)n1
inactive: [3] | [4] | [5] | [19] | [16]
active: [1] 1.54 µM | [2] 1.45 µM | [15] 78.3 µM | [18] 79 µM

C#CCOS(=O)OC1CCCCC1Oc1ccc(C(C)(C)C)cc1 (stereo not drawn)
inactive: [3] | [4] | [5] | [19] | [17]
active: [1] 21.4 µM | [2] 31.1 µM | [3] 39.4 µM | [4] 31.6 µM | [15] 44.8 µM | [16] 27.5 µM | [18] 12.9 µM
